Results as given in PubChem BioAssay AID540308 (The Scripps Research Institute Molecular Screening Center, 2011).
About 3,500 (0.97%) of roughly 360,000 compounds were called active. For the sample, actives were picked, then their nearest neighbours and some compounds at random. Values without a mark were called inactive.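 How the source made its calls: active means activation above a per-plate cutoff, the mean activation of sample wells on that plate plus 3 SD (cut at about 8% in these data); inactive means the rest.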

target: Melanocortin receptor 4 (Homo sapiens) (UniProt P32245); assay: activators of MC4R beta-arrestin recruitment – cell-based, luminescence, agonist arm of biased-ligand search, primary screen (AID 540308); settings: U2OS MC4R beta-arrestin complementation, at 8.9 µM, active compounds read high, percent of melanotan II response, DMSO zero
Sequence (P32245 whole entry, looked up): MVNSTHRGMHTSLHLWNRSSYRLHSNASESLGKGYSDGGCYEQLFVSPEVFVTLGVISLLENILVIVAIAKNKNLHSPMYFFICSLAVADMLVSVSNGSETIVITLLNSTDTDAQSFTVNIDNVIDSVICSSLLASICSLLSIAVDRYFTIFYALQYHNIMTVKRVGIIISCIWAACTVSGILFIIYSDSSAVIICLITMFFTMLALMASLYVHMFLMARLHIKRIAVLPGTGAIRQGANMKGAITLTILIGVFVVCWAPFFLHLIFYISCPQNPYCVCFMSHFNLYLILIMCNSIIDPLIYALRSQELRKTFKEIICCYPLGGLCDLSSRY

Row | SMILES | activation
1 | Cc1ccc(-c2nn(-c3ccccc3)cc2/C=C2\SC(=S)N(CCCCCC(=O)O)C2=O)o1 | 8.64% (active)
2 | CNc1cncc(-c2ccc(NS(C)(=O)=O)cc2)n1 | -1.66%
3 | CSc1nc2sc3c(c2c(=O)[nH]1)CCc1ccccc1-3 | 12.4% (active)
4 | Cc1ccc(NC(=S)NC(=O)c2ccc(-c3ccccc3)cc2)cc1 | 8.85% (active)
5 | CSc1ccc(/C=N\NC(=O)COc2ccc(Cl)cc2Br)cc1 | 36.4% (active)
6 | Cc1ccc(-c2csc(NC(=O)Cn3[nH]c(=O)c4ccccc4c3=O)n2)cc1 | 16.1% (active)
7 | CCCNC(=O)c1cc(C2CCCCN2S(=O)(=O)c2ccc(C#N)cc2)on1 (stereo not given) | 0.19%
8 | CC(=O)Nc1cc(-c2cccc(CO)c2)cn2c(-c3cccc(C(F)(F)F)c3)cnc12 | 4.6%
9 | O=C(Nc1ccccc1)c1ccccc1Br | 0.3%
10 | OC[C@@H]1CN(Cc2cccs2)C[C@H](n2cnc3c(Nc4ccccc4)ncnc32)O1 | 0.44%
11 | CC1(C(=O)NS(=O)(=O)c2ccc(C#N)cc2)CCN1C(=O)CC1CCCC1 (stereo not given) | -0.26%
12 | CC=CCn1c(SCCCc2ccccc2)nc2c1c(=O)[nH]c(=O)n2C | 1.64%
13 | Cc1cc(=O)oc2c3c(cc(OCC(=O)NCC(O)c4ccccc4)c12)OC(C)(C)CC3 (stereo not given) | 2.2%
14 | COc1ccc(Nc2cc(=O)oc3ccccc23)cc1 | -0.49%
15 | Cc1ccccc1-c1csc(C(O)c2cccc(Cl)c2)n1 (stereo not given) | -1.62%
16 | CC1(C(=O)NS(=O)(=O)c2cccc(F)c2)CCN1C(=O)Cc1ccc(Cl)cc1Cl (stereo not given) | -2.74%
17 | COc1cccc(-c2cnc(C(O)c3ccccc3OC)[nH]2)c1 (stereo not given) | -2.21%
18 | Cc1cccc2sc(N(CCCN(C)C)C(=O)CCS(=O)(=O)c3ccccc3)nc12 | -2.28%
19 | CCCNC(=O)C1(C)CCN(C(=O)c2ccc(F)cc2Cl)C1 (stereo not given) | 0.56%
20 | O=C(CC(=O)N/N=C\c1cccc(Cl)c1Cl)NCc1ccccc1 | -2.24%
21 | CCNC(=O)C1CCCN(C(=O)c2cc(F)ccc2C)CC1 (stereo not given) | 1.6%
22 | COc1ccc(OC)c(NC(=O)c2cc(-c3cc(F)ccc3OCC3CCCO3)n[nH]2)c1 (stereo not given) | 2.25%
23 | N#C/C(=C\c1cccnc1)C(=O)Nc1ccc(SC(F)F)cc1 | -1.77%

Row | SMILES | activation
24 | COc1ccc(C(CCN(Cc2ccc(OC)c(OC)c2)C(=O)CCl)c2ccccc2)cc1 (stereo not given) | 22.9% (active)
25 | CCOC(=O)c1cc(=O)c2ccc(OCc3ccccc3)cc2o1 | -0.49%
26 | CCCCCCCCCCOC(=O)Cn1c(COc2ccc(C)cc2)[n+](C)c2ccccc21 | 16.7% (active)
27 | COc1ccccc1N1CCN(C(=O)C(=O)N/N=C/c2ccccc2F)CC1 | -3.16%
28 | CC1(C(=O)NCc2ccc3c(c2)OCO3)CCN1C(=O)Cc1cccc2ccccc12 (stereo not given) | -2.21%
29 | CCc1ccc2c(c1)cc(CN(C(=S)Nc1ccccc1Cl)C1CC1)c1nnnn12 | 12.6% (active)
30 | CCOc1ccc(Cl)cc1-c1cc(C(=O)NCc2cccs2)[nH]n1 | 1.31%
31 | CSc1ccc(/C=N/NC(=O)c2cccc(Cl)c2)cc1 | 1.13%
32 | COc1ccc(NC(=O)C2Cc3c(-c4cccc(NC(C)=O)c4)ccnc3O2)cc1OC (stereo not given) | -0.44%
33 | COc1ccc(OCc2cc(C(=O)NCC3(C)COC3)no2)c(Cl)c1 | -0.53%
34 | CC1(C(=O)NS(=O)(=O)C2CC2)CCCN(C(=O)CSc2ccccc2)C1 (stereo not given) | 0.3%
35 | CSc1ncccc1C(=O)Nc1ccc2c(c1)OCO2 | -2.93%
36 | O=C(COC(=O)c1ccccc1NC(=O)c1ccco1)Nc1ccc2c(c1)OC(F)(F)O2 | 10.1% (active)
37 | COC(=O)c1c(C)[nH]c(C(=O)NCCc2ccc(S(N)(=O)=O)cc2)c1C | 0.27%
38 | CCN(C(=O)CSc1nnc(-c2ccncc2)o1)c1ccccc1 | 0.57%
39 | CCOC(=O)c1[nH]cnc1C(=O)Nc1ccccc1C | 1%
40 | CC1(C(=O)Nc2ccc3c(c2)OCCO3)CCN1C(=O)Cc1cc(F)ccc1F (stereo not given) | -0.93%
41 | COCCN(CC(=O)Nc1ccccc1C)S(=O)(=O)c1ccc(S(=O)(=O)N2CCCC2)cc1 | -3.53%
42 | COC(=O)c1sccc1NN1C(=O)c2ccccc2C1=O | 1.29%
43 | CCCS(=O)(=O)NC(=O)C1(C)CCCN(C(=O)c2cc(C)on2)C1 (stereo not given) | 1.12%
44 | Cc1ccc(C)c(N2CCN(S(=O)(=O)c3c(C)[nH]c(C)c3C(=O)N3CCCC3)CC2)c1 | -0.89%
45 | Cc1ccc(CN2C(=O)CCC2C(=O)NCCCN2CCCCC2C)cc1 (stereo not given) | -0.33%
46 | COc1cc(NC(=O)c2cc(-c3ccc(F)cc3OC(C)C)n[nH]2)cc(OC)c1OC | 3.09%

Row | SMILES | activation
47 | CC1(Cc2cccc(C#N)c2)C(=O)Nc2ccc(-c3cccc(C(F)(F)F)c3)cc21 (stereo not given) | 1.34%
48 | COc1ccc(CNC(=O)c2ccc(-c3cccnc3)c3ccoc23)cc1OC | 1.26%
49 | CC(Oc1ccc(Br)cc1)C(=O)NCC(c1ccco1)N1CCCCC1 (stereo not given) | 0.14%
50 | Cc1ccc(CCC(=O)Nc2ncc(Cc3cc(Cl)ccc3Cl)s2)o1 | 10.3% (active)
51 | O=C(CN1CCCC1)Nc1sc2c(c1C(=O)Nc1ccccc1)CCCC2 | -3.19%
52 | COc1ccc(C(=O)n2nc(-c3ccc(Cl)cc3)nc2N)cc1OC | 0.74%
53 | CCOC(=O)/C(C#N)=C/c1ccc(OCC(=O)Nc2ccccc2)c(OC)c1 | 8.67% (active)
54 | Cc1ccc2nc(-c3ccncc3)cc(C(=O)Nc3ccc(OC(F)F)cc3)c2c1 | 13.6% (active)
55 | CCc1nc2c(OCC(N)=O)cccn2c1N(C)C(=O)c1ccc(OC)cc1 | -1.44%
56 | Cc1ccc(S(=O)(=O)NCCC(=O)NCc2ccc(Cl)cc2)cc1C | -1.43%
57 | CCCCNc1c(-c2ccc(OC)c(Sc3ccc(OC)cc3)c2)nc2ccc(Cl)cn12 | -1.91%
58 | Cc1cccc(C)c1OC(=O)CSc1nnc(-c2ccccc2)o1 | 15.5% (active)
59 | CCc1ccc2c(c1)NC(=O)C2(C)Cc1ccc(OC(F)(F)F)cc1 (stereo not given) | -0.4%
60 | CC1(C(=O)NCc2ccc3c(c2)OCO3)CCN1C(=O)Cc1cccs1 (stereo not given) | 0.72%
61 | COc1ccc(CN2CCC(C)(Oc3cccc(F)c3)C2)c2ccccc12 (stereo not given) | 0.37%
62 | COc1ccc(-c2ccc(C(=O)NC(C)C)c3occc23)c(C)c1 | 1.66%
63 | CCOC(=O)CNC(=O)/C=C/c1c(Cl)cccc1Cl | -0.83%
64 | O=C(CSc1nc2ccccc2c(=O)[nH]1)Nc1nc(-c2ccc(Br)cc2)cs1 | 0.03%
65 | CCCN=C1N(C)C[C@@H]2[C@@H]3C(=O)N(Cc4ccccc4)C(=O)[C@@H]3[C@](C)(C(=O)OC)N12 | -1.43%
66 | O=C(NNc1cc(Cl)ccc1Cl)c1cccnc1Cl | -2.02%
67 | O=C(CCCOc1ccccc1)NCc1ccco1 | -0.5%
68 | CCc1nc2ccc(C(=O)NC3CCN(Cc4ccccc4)CC3)cn2c1N(C)CCN1CCOCC1 | -0.77%
69 | CCCOc1ccc(F)cc1-c1cc(C(=O)Nc2ccc(F)c(Cl)c2)[nH]n1 | 2.17%

Row | SMILES | activation
70 | CC(C)c1ccc(CC(=O)N2CCC2(C)C(=O)NS(=O)(=O)c2ccc(C(C)(C)C)cc2)cc1 (stereo not given) | 0.36%
71 | CCCCNC(=O)CSc1nc2n[nH]c(C)c2c(=N)n1-c1cccc(Cl)c1C | -1.55%
72 | CCc1nc2c(OCCc3cccc(OC)c3)cccn2c1N(C)C(=O)c1ccc(C)cc1 | -0.79%
73 | O=C(OCc1cn(-c2ccc(Cl)c(Cl)c2)nn1)c1ccccc1Cl | 16.5% (active)
74 | Cc1ccc(Cn2c(C)c(C(=O)NCc3ccccc3C(F)(F)F)sc2=O)cc1 | 0.28%
75 | O=C1CC(NNc2ccccc2)C(=O)N1c1cccc(Cl)c1 (stereo not given) | 2.47%
76 | O=C(N/N=C/c1ccc(OC(=O)c2ccccc2Cl)cc1)c1ccc(O)cc1 | 13.4% (active)
77 | CCN(CC)CCN(C(=O)c1ccc2c(c1)CCCC2)c1nc2c(OC)cccc2s1 | 5.13%
78 | CC1(C)CN(CCc2ccccc2)C(=O)[C@H]1CC(=O)Nc1ccc(Br)cc1 | 1.43%
79 | CN1CCN(c2ncc3c(n2)CC(c2ccccc2F)CC3=O)CC1 (stereo not given) | -1.94%
80 | CCc1nc2c(OCc3ccc(Cl)cc3Cl)cccn2c1N(C)C(=O)C(C)C | -0.09%
81 | O=CNc1cc(-c2ccc(C(=O)N3CCOCC3)cc2)cn2c(-c3ccc(F)cc3)cnc12 | 0.33%
82 | CC(=O)Nc1cc(-c2ccccc2F)cn2c(-c3cccc(C(F)(F)F)c3)cnc12 | 22.5% (active)
83 | COc1ccc(C(=O)OCC(=O)N2CC(=O)Nc3ccccc32)cc1Br | 0.65%
84 | Cc1ccc(COc2ccc(C(=O)NN)cc2)cc1 | 6.84%
85 | O=C(COC(=O)c1ccc[nH]c1=O)Nc1ccc2c(c1)OC(F)(F)O2 | -2.05%
86 | Cc1ccc(NC(=O)c2ccco2)cc1 | -2.18%
87 | CC(C)NC(=O)C1(C)CCCCN1Cc1cccc(C(F)(F)F)c1 (stereo not given) | 1.6%
88 | CC1(C(=O)O)CCN1C(=O)/C=C/c1ccccc1 (stereo not given) | 0.27%
89 | CCCOC(=O)c1[nH]c2c(c1C)C(=O)CC(c1cccs1)C2 (stereo not given) | -0.13%
90 | C/C(=N\NC(=O)CSc1nc2ccccc2c(=O)n1-c1ccccc1C)c1cccs1 | -1.88%
